# In PubChem BioAssay (NCI):
# Compounds without any hit were thinned out: in the full panel of roughly 79,000, 15% have a hit. A number with no mark means an inactive call. Active and inactive are the calls of the source. No stated cut-off is given here; in the data, active means growth inhibition above about 70%; inactive means the rest.
# Legend:
# [1] = NCI Yeast Anticancer Drug Screen. Data for the rad52 strain (AID 147);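 further: 0% = growth of vehicle-treated control cultures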; settings: S. cerevisiae rad52 mutant growth inhibition, stronger effect = higher value
# Method in brief: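 Growth of repair-deficient yeast cells was compared between compound-treated and vehicle-treated cultures to give percent inhibition.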
# [2] = NCI Yeast Anticancer Drug Screen. Data for the wt1 strain (AID 149);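 further: 0% = growth of vehicle-treated wt1 cultures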; settings: S. cerevisiae wt1 strain (SPY 50644) growth inhibition, stronger effect = higher value
# Method in brief: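 wt1 yeast, compound-treated; % growth inhibition vs vehicle control.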
# [3] = NCI Yeast Anticancer Drug Screen. Data for the rad50EPP+ strain (AID 151);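 further: 0% = growth of vehicle-treated control cultures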; settings: S. cerevisiae rad50 mutant strain, stronger effect = higher value
# Method in brief: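 Measured: growth inhibition of rad50EPP+ yeast. Reference: vehicle-treated controls. Screen uses strains with defined genetic alterations in DNA damage repair or cell cycle control.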
# [4] = NCI Yeast Anticancer Drug Screen. Data for the rad50 strain (AID 155);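 further: 0% = growth of vehicle-only cultures of the same strain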; settings: S. cerevisiae rad50 strain growth inhibition, stronger effect = higher value
# Method in brief: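 Genetically altered yeast (DNA repair pathway); compound treatment; growth inhibition vs vehicle ctrl.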
# [5] = NCI Yeast Anticancer Drug Screen. Data for the mec2-1 strain (AID 157); settings: S. cerevisiae mec2-1 strain, stronger effect = higher value
# Method in brief: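 Compounds were applied to mec2-1 yeast cells. Their growth was then compared with that of vehicle-treated cultures to give growth inhibition.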
# [6] = NCI Yeast Anticancer Drug Screen. Data for the rad14 strain (AID 159);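 further: 0% = growth of vehicle-treated control cultures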; settings: S. cerevisiae rad14 strain growth inhibition, stronger effect = higher value
# Method in brief: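 Test compounds were applied to a repair-deficient yeast strain. Its growth was then compared with that of cultures given vehicle alone, and inhibition was expressed relative to those controls.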
# [7] = NCI Yeast Anticancer Drug Screen. Data for the sgs1 mgt1 strain (AID 161);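 further: 0% = growth of cultures given vehicle only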; settings: S. cerevisiae sgs1 mgt1 strain, stronger effect = higher value
# Method in brief: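 Compounds are added to genetically altered yeast, and growth is compared with cultures given vehicle alone to give percent inhibition.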
# [8] = NCI Yeast Anticancer Drug Screen. Data for the CLN2oe strain (AID 163);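 further: 0% = growth of vehicle-only control cultures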; settings: S. cerevisiae CLN2oe strain, stronger effect = higher value
# Method in brief: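 Cells of an engineered yeast line with disturbed cell-cycle regulation are treated with compound. Inhibition of growth is then calculated relative to the vehicle-treated reference.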
# [9] = NCI Yeast Anticancer Drug Screen. Data for the cln2 rad14 strain (AID 165);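 further: 0% = growth equal to vehicle treated cultures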; settings: S. cerevisiae cln2 rad14 strain, stronger effect = higher value
# Method in brief: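 Strain: cln2 rad14 yeast, altered in cell cycle control and DNA damage repair. Read-out: growth inhibition vs vehicle.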
# [10] = NCI Yeast Anticancer Drug Screen. Data for the bub3 strain (AID 167); settings: S. cerevisiae bub3 mutant strain, stronger effect = higher value
# Method in brief: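 Yeast carrying a defined mutation is treated with each compound, and growth is compared with that of vehicle-exposed cells to give inhibition.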
# [11] = NCI Yeast Anticancer Drug Screen. Data for the wt2 strain (AID 169);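 further: 0% = growth of vehicle-treated yeast cultures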; settings: S. cerevisiae wt2 strain growth inhibition, stronger effect = higher value
# Method in brief: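 Growth of compound-treated yeast is measured and expressed as inhibition relative to vehicle-only controls.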
# [12] = NCI Yeast Anticancer Drug Screen. Data for the mlh1 strain (AID 171);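 further: 0% = growth of vehicle-treated control cultures of the same strain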; settings: S. cerevisiae mlh1 strain growth inhibition, stronger effect = higher value
# Method in brief: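 Test agents were incubated with yeast bearing a defined DNA damage repair or cell cycle control alteration; values are growth inhibition normalised to vehicle-treated cultures.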
# [13] = NCI Yeast Anticancer Drug Screen. Data for the sgs1 strain (AID 173);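 further: 0% = growth of vehicle-only control cultures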; settings: S. cerevisiae sgs1 mutant, stronger effect = higher value
# Method in brief: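 Strain with an altered DNA repair or cell cycle pathway exposed to compound. Growth then measured. Value = inhibition versus vehicle control.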
# [14] = NCI Yeast Anticancer Drug Screen. Data for the mlh1 rad18 strain (AID 175); settings: S. cerevisiae mlh1 rad18 strain growth inhibition, stronger effect = higher value
# Method in brief: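 A repair-deficient yeast strain is exposed to test compound, and growth is scored relative to vehicle-treated controls.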
# [15] = NCI Yeast Anticancer Drug Screen. Data for the rad18 strain (AID 177); settings: S. cerevisiae rad18 mutant growth inhibition, stronger effect = higher value
# Method in brief: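 DNA-repair-defective yeast; compound treatment; growth inhibition scored against vehicle.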
# [16] = at 5.0 µM (retest, dose inferred, filed as 0.5)
# [17] = at 50.0 µM (retest, dose inferred, filed as 5.0)
smiles,measurement,setting,value
CC(=O)CCC1=C(C)C(=O)C(=O)C(C)=C1O,growth inhibition,[1]; at 1.2 µM,-2%
same,growth inhibition,[1]; at 3.7 µM,-3%
same,growth inhibition,[1]; at 11.0 µM,-4%
same,growth inhibition,[1]; at 33.0 µM,20%
same,growth inhibition,[1]; at 100.0 µM,91% (active)
same,growth inhibition,[2]; at 1.2 µM,-4%
same,growth inhibition,[2]; at 3.7 µM,-8%
same,growth inhibition,[2]; at 11.0 µM,-3%
same,growth inhibition,[2]; at 33.0 µM,7%
same,growth inhibition,[2]; at 100.0 µM,80% (active)
same,growth inhibition,[3]; at 1.2 µM,-2%
same,growth inhibition,[3]; at 3.7 µM,-1%
same,growth inhibition,[3]; at 11.0 µM,0%
same,growth inhibition,[3]; at 33.0 µM,7%
same,growth inhibition,[3]; at 100.0 µM,16%
same,growth inhibition,[4]; at 1.2 µM,0%
same,growth inhibition,[4]; at 3.7 µM,9%
same,growth inhibition,[4]; [16],-6%
same,growth inhibition,[4]; at 11.0 µM,14%
same,growth inhibition,[4]; at 33.0 µM,34%
same,growth inhibition,[4]; [17],42%
same,growth inhibition,[4]; at 50.0 µM,7.5%
same,growth inhibition,[4]; at 100.0 µM,89% (active)
same,growth inhibition,[5]; at 1.2 µM,-3%
same,growth inhibition,[5]; at 3.7 µM,-6%
same,growth inhibition,[5]; [16],-4%
same,growth inhibition,[5]; at 11.0 µM,-9%
same,growth inhibition,[5]; at 33.0 µM,13%
same,growth inhibition,[5]; [17],12%
same,growth inhibition,[5]; at 50.0 µM,34.7%
same,growth inhibition,[5]; at 100.0 µM,83% (active)
same,growth inhibition,[6]; at 1.2 µM,-2%
same,growth inhibition,[6]; at 3.7 µM,-1%
same,growth inhibition,[6]; at 11.0 µM,5%
same,growth inhibition,[6]; at 33.0 µM,27%
same,growth inhibition,[6]; at 100.0 µM,85% (active)
same,growth inhibition,[7]; [16],6%
same,growth inhibition,[7]; [17],25%
same,growth inhibition,[7]; at 50.0 µM,39%
same,growth inhibition,[8]; at 1.2 µM,1%
same,growth inhibition,[8]; at 3.7 µM,7%
same,growth inhibition,[8]; at 11.0 µM,7%
same,growth inhibition,[8]; at 33.0 µM,20%
same,growth inhibition,[8]; at 100.0 µM,74% (active)
same,growth inhibition,[9]; [16],-6%
same,growth inhibition,[9]; [17],16%
same,growth inhibition,[9]; at 50.0 µM,14.1%
same,growth inhibition,[10]; at 1.2 µM,-5%
same,growth inhibition,[10]; at 3.7 µM,-16%
same,growth inhibition,[10]; [16],-14%
same,growth inhibition,[10]; at 11.0 µM,6%
same,growth inhibition,[10]; at 33.0 µM,17%
same,growth inhibition,[10]; [17],15%
same,growth inhibition,[10]; at 50.0 µM,75% (active)
same,growth inhibition,[10]; at 100.0 µM,89% (active)
same,growth inhibition,[11]; at 1.2 µM,-3%
same,growth inhibition,[11]; at 3.7 µM,-3%
same,growth inhibition,[11]; at 11.0 µM,-1%
same,growth inhibition,[11]; at 33.0 µM,23%
same,growth inhibition,[11]; at 100.0 µM,94% (active)
same,growth inhibition,[12]; at 1.2 µM,-5%
same,growth inhibition,[12]; at 3.7 µM,-3%
same,growth inhibition,[12]; at 11.0 µM,-23%
same,growth inhibition,[12]; at 33.0 µM,13%
same,growth inhibition,[12]; at 100.0 µM,96% (active)
same,growth inhibition,[13]; at 1.2 µM,-3%
same,growth inhibition,[13]; at 3.7 µM,-6%
same,growth inhibition,[13]; at 11.0 µM,-2%
same,growth inhibition,[13]; at 33.0 µM,22%
same,growth inhibition,[13]; at 100.0 µM,91% (active)
same,growth inhibition,[14]; [16],-28%
same,growth inhibition,[14]; [17],46%
same,growth inhibition,[14]; at 50.0 µM,20.4%
same,growth inhibition,[15]; at 1.2 µM,-4%
same,growth inhibition,[15]; at 3.7 µM,-7%
same,growth inhibition,[15]; at 11.0 µM,-3%
same,growth inhibition,[15]; at 33.0 µM,14%
same,growth inhibition,[15]; at 100.0 µM,90% (active)
O=C1c2cccc3cccc(c23)C(=O)N1CCNCCN1C(=O)c2cccc3cccc(c23)C1=O,growth inhibition,[1]; at 1.2 µM,1%
same,growth inhibition,[1]; at 3.7 µM,3%
same,growth inhibition,[1]; at 11.0 µM,5%
same,growth inhibition,[1]; at 33.0 µM,14%
same,growth inhibition,[1]; at 100.0 µM,34%
same,growth inhibition,[2]; at 1.2 µM,0%
same,growth inhibition,[2]; at 3.7 µM,0%
same,growth inhibition,[2]; at 11.0 µM,-1%
same,growth inhibition,[2]; at 33.0 µM,1%
same,growth inhibition,[2]; at 100.0 µM,5%
same,growth inhibition,[3]; at 1.2 µM,-1%
same,growth inhibition,[3]; at 3.7 µM,0%
same,growth inhibition,[3]; at 11.0 µM,0%
same,growth inhibition,[3]; at 33.0 µM,2%
same,growth inhibition,[3]; at 100.0 µM,10%
same,growth inhibition,[4]; at 1.2 µM,1%
same,growth inhibition,[4]; at 3.7 µM,3%
same,growth inhibition,[4]; [16],19%
same,growth inhibition,[4]; at 11.0 µM,6%
same,growth inhibition,[4]; at 33.0 µM,21%
same,growth inhibition,[4]; [17],84% (active)
same,growth inhibition,[4]; at 50.0 µM,86.1% (active)
same,growth inhibition,[4]; at 100.0 µM,53%
same,growth inhibition,[5]; at 1.2 µM,-3%
same,growth inhibition,[5]; at 3.7 µM,-4%
same,growth inhibition,[5]; [16],6%
same,growth inhibition,[5]; at 11.0 µM,-3%
same,growth inhibition,[5]; at 33.0 µM,2%
same,growth inhibition,[5]; [17],4%
same,growth inhibition,[5]; at 50.0 µM,26.4%
same,growth inhibition,[5]; at 100.0 µM,5%
same,growth inhibition,[6]; at 1.2 µM,0%
same,growth inhibition,[6]; at 3.7 µM,1%
same,growth inhibition,[6]; at 11.0 µM,0%
same,growth inhibition,[6]; at 33.0 µM,-1%
same,growth inhibition,[6]; at 100.0 µM,4%
same,growth inhibition,[7]; [16],5%
same,growth inhibition,[7]; [17],10%
same,growth inhibition,[7]; at 50.0 µM,15.5%
same,growth inhibition,[8]; at 1.2 µM,-1%
same,growth inhibition,[8]; at 3.7 µM,-2%
same,growth inhibition,[8]; at 11.0 µM,4%
same,growth inhibition,[8]; at 33.0 µM,-1%
same,growth inhibition,[8]; at 100.0 µM,-1%
same,growth inhibition,[9]; [16],6%
same,growth inhibition,[9]; [17],6%
same,growth inhibition,[9]; at 50.0 µM,15.9%
same,growth inhibition,[10]; at 1.2 µM,0%
same,growth inhibition,[10]; at 3.7 µM,1%
same,growth inhibition,[10]; [16],2%
same,growth inhibition,[10]; at 11.0 µM,-2%
same,growth inhibition,[10]; at 33.0 µM,-4%
same,growth inhibition,[10]; [17],1%
same,growth inhibition,[10]; at 50.0 µM,0.65%
same,growth inhibition,[10]; at 100.0 µM,-3%
same,growth inhibition,[11]; at 1.2 µM,0%
same,growth inhibition,[11]; at 3.7 µM,0%
same,growth inhibition,[11]; at 11.0 µM,0%
same,growth inhibition,[11]; at 33.0 µM,1%
same,growth inhibition,[11]; at 100.0 µM,5%
same,growth inhibition,[12]; at 1.2 µM,0%
same,growth inhibition,[12]; at 3.7 µM,-3%
same,growth inhibition,[12]; at 11.0 µM,-1%
same,growth inhibition,[12]; at 33.0 µM,0%
same,growth inhibition,[12]; at 100.0 µM,2%
same,growth inhibition,[13]; at 1.2 µM,-1%
same,growth inhibition,[13]; at 3.7 µM,-2%
same,growth inhibition,[13]; at 11.0 µM,-1%
same,growth inhibition,[13]; at 33.0 µM,-1%
same,growth inhibition,[13]; at 100.0 µM,4%
same,growth inhibition,[14]; [16],4%
same,growth inhibition,[14]; [17],18%
same,growth inhibition,[14]; at 50.0 µM,7.55%
same,growth inhibition,[15]; at 1.2 µM,-3%
same,growth inhibition,[15]; at 3.7 µM,-2%
same,growth inhibition,[15]; at 11.0 µM,-1%
same,growth inhibition,[15]; at 33.0 µM,-1%
same,growth inhibition,[15]; at 100.0 µM,6%
